SMILES strings stand for the structures. Inconclusive results are not listed. Entries that show only a call come without a potency. Active and inactive are the calls of the source. Calls come from the whole dose curve; as a rule, active = well fitted activation curve with a large enough effect; inconclusive = small, poorly fitted or top-dose-only effect; inactive = no such curve, though single readings can be large or run the other way.
Potency is the fitted concentration of half-maximal effect.

The nature of the assay: Activators of T cell receptors: Hit Validation. To be noted: primary human leukocytes, cytokine release by HTRF, 48 h, TCR-stimulated with anti-CD3 beads; series mostly up to 46.1 µM. A digest of the protocol: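 Primary human leukocytes incubated 48 hr with anti-CD3 beads plus compound, without co-stimulation. Secreted IL-2 quantified by HTRF (europium cryptate donor, d2 acceptor, 665 nm emission).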
A general note: Time-resolved FRET reads energy transfer from a long-lived donor to a nearby acceptor.
As to `CN(C)c1ccc(C=c2c3ccccc3n3c2c2ccccc2[n+]3C)cc1`, the Potency is 0.56 µM (active).
Under `COc1ccc(NC(=O)C(c2ccccn2)N(C(C)=O)c2ccc(C)cc2)cc1` (stereo unspecified) stands “inactive”.
As for `COc1cc(N)c(Cl)cc1C(=O)N[C@H]1CCN(CCCOc2ccc(F)cc2)C[C@H]1OC`, the entry is “inactive”; as for `O=C(CCOc1ccccc1)Nc1ccc(S(=O)(=O)Nc2ncccn2)cc1`, “inactive”.
Under `COc1ccc(S(=O)(=O)Nc2ccc3cn[nH]c3c2)cc1[N+](=O)[O-]` stands “inactive”; under `Cc1ccc(S(=O)(=O)N(C)/N=C/C=C/c2ccccc2)cc1`, “inactive”; under `COc1cc(C(=O)Nc2ccn(C)n2)ccc1OC(F)F`, “inactive”.
As to `O=C(Cn1ncc(Cl)c(Cl)c1=O)NCC1CCCCC1`, the Potency result was “inactive”.
Regarding `O=C(CCCN1CCC(C(=O)c2ccc(F)cc2)CC1)c1ccc(F)cc1`, the Potency entry was “inactive”.
Under `Cc1ccc(NS(=O)(=O)c2ccc(C)c(C(=O)NCC(c3ccccc3)N(C)C)c2)cc1` (stereo unspecified) stands “inactive”.
In the case of `COc1ccc(OC)c(NC(=O)COC(=O)c2ccc(OC)c(S(=O)(=O)N3CCOCC3)c2)c1`, the Potency result was “inactive”.
As to `CN1C(=O)c2ccccc2Sc2ccc(NC(=O)N3CCOCC3)cc21`, the Potency entry was “inactive”.
Regarding `COc1ccc(N(C)S(=O)(=O)c2cccc(C(=O)N3CCN(Cc4ccc5c(c4)OCO5)CC3)c2)cc1`, the Potency result is “inactive”.
With `COc1cc(/C=C/C(=O)O)cc(OC)c1OC`, the Potency entry was “inactive”.
`CCCc1nc2ccccc2c(=O)n1CCc1ccccc1`: the Potency result was “inactive”.
With `COc1ccc(Cl)cc1NC(=O)CN1C(=O)NC(C)(Cc2ccc(OC)c(OC)c2)C1=O` (stereo unspecified), the Potency entry was “inactive”.
For `Cc1cc(C)c(-c2csc(NC(=O)C3=NN(c4ccccc4)C(=O)CC3)n2)c(C)c1`, the Potency entry was “inactive”.
As for `S=c1[nH]c2ccccc2n2c(=S)[nH]nc12`, the figure is 11.2 µM (active); as for `O=C(O)c1ccc(OS(=O)(=O)c2cccc(C(F)(F)F)c2)cc1`, “inactive”.
On to `CCC(/C=C1\Sc2ccc(OC)cc2N1CCO)=C\c1sc2ccc(OC)cc2[n+]1CCO`, for which the Potency is 9.96 µM (active).
`CC(=O)NS(=O)(=O)c1ccc(NC(=S)NC(=O)COc2ccccc2C)cc1`: the Potency is 14.1 µM (active).
As for `COc1cc(C(=O)OCCCN2CCCN(CCCOC(=O)c3cc(OC)c(OC)c(OC)c3)CC2)cc(OC)c1OC`, the entry is “inactive”.
As for `N#Cc1ccccc1Sc1ccccc1C(=O)OCC(=O)NC12CC3CC(CC(C3)C1)C2`, the entry is “inactive”.
Under `O=C(CCCN=C1NS(=O)(=O)c2ccccc21)Nc1ccc(Cl)cc1` stands “inactive”; under `CN(C)CCCN1c2ccccc2Sc2ccc(Cl)cc21`, “inactive”.
In the case of `Cc1ccc(C(=O)NCCc2nnc3ccc(SCC(=O)N4CCCCC4)nn23)cc1`, the Potency entry is “inactive”.
Take `Oc1ccccc1CN1CCCC(N2CCN(c3cccc(C(F)(F)F)c3)CC2)C1` (stereo unspecified): the Potency result was “inactive”.
For `Nn1c(SCc2ccccc2F)nnc1-c1ccccn1`, the Potency result was “inactive”.
As for `Cc1nn(Cc2ccccc2)c(C)c1C(=O)N1CCN(S(=O)(=O)/C=C/c2ccccc2)CC1`, the entry is “inactive”; as for `CCN(CC)S(=O)(=O)c1ccc(N2CCN(C)CC2)c(NC(=O)CN2C(=O)NC3(CCCCC3)C2=O)c1`, “inactive”.
Under `CCOc1ccc(-c2nnc(-c3snc(-c4ccc(F)cc4)c3N=CN(C)C)o2)cc1` stands “inactive”.
